Laboratory results reported in PubChem BioAssay (NCI).
Compounds without any hit were thinned out: in the full panel of roughly 79,000, 15% have a hit. Activity calls are given as the source filed them. Rule as the data show it: active = growth inhibition above about 70%; inactive = the rest.

Legend:
[1] = NCI Yeast Anticancer Drug Screen. Data for the rad52 strain (AID 147);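 also: 0% = growth of vehicle-treated control cultures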; settings: S. cerevisiae rad52 mutant growth inhibition, stronger effect = higher value
Procedure, shortened: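 Genetically altered yeast (DNA damage repair defect) treated with compound; inhibition calculated relative to vehicle.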

[2] = NCI Yeast Anticancer Drug Screen. Data for the wt1 strain (AID 149);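 also: 0% = growth of vehicle-treated wt1 cultures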; settings: S. cerevisiae wt1 strain (SPY 50644) growth inhibition, stronger effect = higher value
Procedure, shortened: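 Vehicle-normalised growth inhibition; strain wt1; compound exposure.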

[3] = NCI Yeast Anticancer Drug Screen. Data for the rad50EPP+ strain (AID 151);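 also: 0% = growth of vehicle-treated control cultures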; settings: S. cerevisiae rad50 mutant strain, stronger effect = higher value
Procedure, shortened: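 Strain rad50EPP+; compound exposure; % growth inhibition vs vehicle.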

[4] = NCI Yeast Anticancer Drug Screen. Data for the mgt1 strain (AID 153); settings: S. cerevisiae mgt1 mutant growth inhibition, stronger effect = higher value
Procedure, shortened: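 Read-out: yeast growth inhibition vs vehicle control. Strain mgt1, drawn from a panel altered in DNA damage repair or cell cycle control.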

[5] = NCI Yeast Anticancer Drug Screen. Data for the rad50 strain (AID 155);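 also: 0% = growth of vehicle-only cultures of the same strain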; settings: S. cerevisiae rad50 strain growth inhibition, stronger effect = higher value
Procedure, shortened: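 A DNA repair-deficient yeast mutant serves as the test organism; compound-induced growth inhibition is calculated against vehicle-treated cells.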

[6] = NCI Yeast Anticancer Drug Screen. Data for the mec2-1 strain (AID 157); settings: S. cerevisiae mec2-1 strain, stronger effect = higher value
Procedure, shortened: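 Cells of the genetically defined mec2-1 yeast strain are incubated with test compound. Inhibition of growth is calculated against vehicle-treated controls.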

[7] = NCI Yeast Anticancer Drug Screen. Data for the rad14 strain (AID 159);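 also: 0% = growth of vehicle-treated control cultures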; settings: S. cerevisiae rad14 strain growth inhibition, stronger effect = higher value
Procedure, shortened: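 Vehicle-treated cultures served as the baseline for growth inhibition of a DNA repair-mutant yeast strain exposed to each compound.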

[8] = NCI Yeast Anticancer Drug Screen. Data for the sgs1 mgt1 strain (AID 161);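 also: 0% = growth of cultures given vehicle only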; settings: S. cerevisiae sgs1 mgt1 strain, stronger effect = higher value
Procedure, shortened: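 Genetically altered yeast, compound exposure, growth inhibition relative to vehicle.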

[9] = NCI Yeast Anticancer Drug Screen. Data for the CLN2oe strain (AID 163);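 also: 0% = growth of vehicle-only control cultures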; settings: S. cerevisiae CLN2oe strain, stronger effect = higher value
Procedure, shortened: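 Strain altered in cell-cycle control, incubated with compound; growth compared to solvent-treated controls.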

[10] = NCI Yeast Anticancer Drug Screen. Data for the cln2 rad14 strain (AID 165);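 also: 0% = growth equal to vehicle treated cultures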; settings: S. cerevisiae cln2 rad14 strain, stronger effect = higher value
Procedure, shortened: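 The screen exposed genetically defined yeast (cln2 rad14) to test compounds and scored growth inhibition relative to vehicle-treated controls.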

[11] = NCI Yeast Anticancer Drug Screen. Data for the bub3 strain (AID 167); settings: S. cerevisiae bub3 mutant strain, stronger effect = higher value
Procedure, shortened: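 Inhibition values come from growth of compound-treated mutant yeast normalised to vehicle-treated controls.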

[12] = NCI Yeast Anticancer Drug Screen. Data for the wt2 strain (AID 169);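 also: 0% = growth of vehicle-treated yeast cultures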; settings: S. cerevisiae wt2 strain growth inhibition, stronger effect = higher value
Procedure, shortened: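 Steps: yeast strain treated with compound; growth recorded; inhibition calculated relative to cultures given vehicle alone.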

[13] = NCI Yeast Anticancer Drug Screen. Data for the mlh1 strain (AID 171);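 also: 0% = growth of vehicle-treated control cultures of the same strain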; settings: S. cerevisiae mlh1 strain growth inhibition, stronger effect = higher value
Procedure, shortened: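 Yeast screen: mutant strain plus compound, growth scored against vehicle control wells.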

[14] = NCI Yeast Anticancer Drug Screen. Data for the sgs1 strain (AID 173);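 also: 0% = growth of vehicle-only control cultures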; settings: S. cerevisiae sgs1 mutant, stronger effect = higher value
Procedure, shortened: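 Inhibition of yeast growth served as the measure. The mutant strain was treated with each compound, and growth was normalised to cultures receiving vehicle alone.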

[15] = NCI Yeast Anticancer Drug Screen. Data for the mlh1 rad18 strain (AID 175); settings: S. cerevisiae mlh1 rad18 strain growth inhibition, stronger effect = higher value
Procedure, shortened: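 Compound-treated yeast growth, normalised to vehicle controls. Strain bears defined DNA repair mutations.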

[16] = NCI Yeast Anticancer Drug Screen. Data for the rad18 strain (AID 177); settings: S. cerevisiae rad18 mutant growth inhibition, stronger effect = higher value
Procedure, shortened: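 Inhibition values reflect reduced yeast growth compared with vehicle-treated controls, using a strain engineered with a DNA damage repair defect.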

[17] = at 5.0 µM (retest, dose inferred, filed as 0.5)
[18] = at 50.0 µM (retest, dose inferred, filed as 5.0)

Measured: growth inhibition

O=C(CCc1ccccc1)ON1C(=S)C(c2ccccc2)(c2ccccc2)N=C1Sc1ccccc1
inactive: [1]; at 1.2 µM 13% | [1]; at 3.7 µM 9% | [1]; at 11.0 µM 19% | [1]; at 33.0 µM 23% | [1]; at 100.0 µM 36% | [2]; at 1.2 µM 6% | [2]; at 3.7 µM 6% | [2]; at 11.0 µM 13% | [2]; at 33.0 µM 14% | [2]; at 100.0 µM 17% | [3]; at 1.2 µM 0% | [3]; at 3.7 µM -6% | [3]; at 11.0 µM 1% | [3]; at 33.0 µM 7% | [3]; at 100.0 µM 5% | [4]; at 1.2 µM 44% | [4]; at 3.7 µM 50% | [4]; at 11.0 µM 51% | [4]; at 33.0 µM 54% | [4]; at 100.0 µM 56% | [5]; at 1.2 µM 36% | [5]; at 3.7 µM 34% | [5]; at 11.0 µM 31% | [5]; at 33.0 µM 29% | [5]; at 50.0 µM 50% | [5]; at 100.0 µM 28% | [6]; at 1.2 µM 22% | [6]; at 3.7 µM 14% | [6]; [17] 23% | [6]; at 11.0 µM 6% | [6]; at 33.0 µM 7% | [6]; at 50.0 µM 61% | [6]; at 100.0 µM 26% | [7]; at 1.2 µM 20% | [7]; at 3.7 µM 20% | [7]; at 11.0 µM 27% | [7]; at 33.0 µM 21% | [7]; at 100.0 µM 36% | [8]; [17] -22% | [8]; [18] 37% | [8]; at 50.0 µM 56.6% | [9]; at 1.2 µM 4% | [9]; at 3.7 µM -8% | [9]; at 11.0 µM -4% | [9]; at 33.0 µM 19% | [9]; at 100.0 µM 57% | [10]; [17] -2% | [10]; [18] 35% | [10]; at 50.0 µM 45.9% | [11]; at 1.2 µM 6% | [11]; at 3.7 µM -10% | [11]; [17] -1% | [11]; at 11.0 µM -5% | [11]; at 33.0 µM -7% | [11]; [18] 32% | [11]; at 100.0 µM 22% | [12]; at 1.2 µM 1% | [12]; at 3.7 µM -4% | [12]; at 11.0 µM 0% | [12]; at 33.0 µM 14% | [12]; at 100.0 µM 44% | [13]; at 1.2 µM 44% | [13]; at 3.7 µM 50% | [13]; at 11.0 µM 51% | [13]; at 33.0 µM 54% | [13]; at 100.0 µM 56% | [14]; at 1.2 µM 43% | [14]; at 3.7 µM 44% | [14]; at 11.0 µM 46% | [14]; at 33.0 µM 49% | [14]; at 100.0 µM 56% | [15]; [17] 28% | [16]; at 1.2 µM 21% | [16]; at 3.7 µM 19% | [16]; at 11.0 µM 10% | [16]; at 33.0 µM 21% | [16]; at 100.0 µM 40%
active: [5]; [17] 91% | [5]; [18] 96% | [6]; [18] 94% | [11]; at 50.0 µM 78.7% | [15]; [18] 86% | [15]; at 50.0 µM 88.8%

COc1cccc(C(c2cc3c(cc2O)OCO3)N2CCOCC2)c1OC (stereo unspecified)
inactive: [1]; at 1.2 µM -2% | [1]; at 3.7 µM 2% | [1]; at 11.0 µM 4% | [1]; at 33.0 µM 23% | [1]; at 100.0 µM 28% | [2]; at 1.2 µM -2% | [2]; at 3.7 µM -2% | [2]; at 11.0 µM -2% | [2]; at 33.0 µM 0% | [2]; at 100.0 µM 3% | [3]; at 1.2 µM -6% | [3]; at 3.7 µM -7% | [3]; at 11.0 µM 0% | [3]; at 33.0 µM 11% | [3]; at 100.0 µM 56% | [4]; at 1.2 µM -3% | [4]; at 3.7 µM -5% | [4]; at 11.0 µM 0% | [4]; at 33.0 µM -3% | [4]; at 100.0 µM 4% | [5]; at 1.2 µM -1% | [5]; at 3.7 µM 2% | [5]; [17] -3% | [5]; at 11.0 µM 1% | [5]; at 33.0 µM 14% | [5]; [18] 48% | [5]; at 50.0 µM 42.1% | [5]; at 100.0 µM 46% | [6]; at 1.2 µM -1% | [6]; at 3.7 µM -1% | [6]; [17] -1% | [6]; at 11.0 µM -2% | [6]; at 33.0 µM -2% | [6]; [18] -9% | [6]; at 100.0 µM 37% | [7]; at 1.2 µM 0% | [7]; at 3.7 µM 4% | [7]; at 11.0 µM 7% | [7]; at 33.0 µM 10% | [7]; at 100.0 µM 21% | [8]; [17] 7% | [8]; at 50.0 µM 42.5% | [9]; at 1.2 µM -4% | [9]; at 3.7 µM -3% | [9]; at 11.0 µM -4% | [9]; at 33.0 µM 5% | [9]; at 100.0 µM 19% | [10]; [17] 1% | [10]; [18] 3% | [10]; at 50.0 µM -30.1% | [11]; at 1.2 µM -4% | [11]; at 3.7 µM -4% | [11]; [17] -13% | [11]; at 11.0 µM -9% | [11]; at 33.0 µM 4% | [11]; [18] 56% | [11]; at 50.0 µM 45% | [11]; at 100.0 µM 11% | [12]; at 1.2 µM -3% | [12]; at 3.7 µM -6% | [12]; at 11.0 µM 5% | [12]; at 33.0 µM 0% | [12]; at 100.0 µM -3% | [13]; at 1.2 µM -3% | [13]; at 3.7 µM -1% | [13]; at 11.0 µM 4% | [13]; at 33.0 µM 7% | [13]; at 100.0 µM 32% | [14]; at 1.2 µM -6% | [14]; at 3.7 µM -7% | [14]; at 11.0 µM 8% | [14]; at 33.0 µM 10% | [14]; at 100.0 µM 60% | [15]; [17] 19% | [15]; at 50.0 µM 9.25% | [16]; at 1.2 µM -3% | [16]; at 3.7 µM 0% | [16]; at 11.0 µM 4% | [16]; at 33.0 µM 10% | [16]; at 100.0 µM 36%
active: [6]; at 50.0 µM 83.8% | [8]; [18] 79% | [15]; [18] 71%
